# Experimental data: PubChem BioAssay (NCI)
# About 83,000 compounds went through this panel and 20% of them were active in at least one assay; those are over-represented in the sample as a whole.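 Cell lines were cultured in 96-well plates, exposed to a single compound concentration, and assessed for percent growth 48 hours later.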 A number with no mark means an inactive call. The source made the active and inactive calls. How the source made its calls: active means growth percent below 10; inactive means the rest.
# System: HL-60(TB) leukemia
# Test: NCI-60 one-dose screen, 48 h (100 = growth as untreated, 0 = no growth, -100 = all killed)
# Conditions: 10 µM unless noted
row,SMILES,growth
1,CC1(C)S[C@@H]2[C@H](NC(=O)[C@H](C(=O)O)c3cccs3)C(=O)N2[C@H]1C(=O)O,106%
2,CCn1cc(-c2[nH]c(=S)ncc2-c2ccc(Cl)cc2)c(-c2ccc(Br)cc2)n1,117%
3,Cc1ccccc1C1CC(=O)c2ccccc2C1C (centres undefined),98.6%
4,CNC(=S)NNC(=O)C1CC1,73.3%
5,COc1cc2nc(SCc3cc(OC)c(OC)c(OC)c3)n(Cc3ccccc3)c(=O)c2cc1OC,11.9%
6,CSc1ccc(N(C)c2nc(C)nc3c2CCC3)cc1,-28.3% (active)
7,C=CCNc1nc(NN2C(=O)c3cccc4cccc(c34)C2=O)nc(-n2cnc3ccccc32)n1,93.9%
8,COc1cc(C(=O)/C=C/c2c(-c3cccs3)nc3ccccn23)cc(OC)c1OC,-14.2% (active)
9,COc1ccc(OC)c(-c2c(C#N)c(-c3ccc(Cl)cc3)nc3c2c(-c2ccccc2)nn3-c2ccccc2)c1,99%
10,COc1ccc(NC(=O)c2cccc(C3CCc4c(cc(OC)c(OC)c4OC)O3)c2)cc1 (centres undefined),-8.38% (active)
11,CN(C)c1ccc(C(=C2C=CC(=[N+](C)C)C=C2)c2ccc(N(C)C)cc2)cc1 (tested in a mixture with another compound),-51.3% (active)
12,Cc1cccc(Cc2cnc(NC(=O)CCc3ccc(C)o3)s2)c1,-41.5% (active)
13,CCCCn1c(-c2ccc(C(=O)O/N=C(\N)c3ccc(OC)cc3)cc2)nc(-c2ccccc2)c1-c1ccccc1,-62.5% (active)
14,Oc1c(CN2CCC(N3CCCCC3)CC2)cc(Cc2cc(CN3CCC(N4CCCCC4)CC3)c(O)c3ncccc23)c2cccnc12,-6.31% (active)
15,O=C1C2(c3ccccc3)C(c3ccccc3)=C(c3ccccc3)C1(c1ccccc1)C1CC=CC12 (centres undefined),76.3%
16,O=C(CCc1nnc2sc(Cc3ccccc3Cl)nn12)c1nc2ncccc2[nH]1,116%
17,NC(=O)c1ccc(N=C(N)N=C(N)N)cc1,98.7%
18,Cc1cc(C)c(S(=O)(=O)N2CCN(c3cc4c(cc3F)c(=O)c(C(=O)O)cn4C3CC3)CC2)c(C)c1,8.72% (active)
19,O=[N+]([O-])c1cnc(N2CCN(CC3CC3)CC2)nc1N1CCN(CC2CC2)CC1,99.2%
20,OCc1cccc(F)c1,107%

row,SMILES,growth
1,COC(=O)c1cc(-c2cc(OC)c(OC)c(OC)c2)[nH]c1N/N=C/c1c(Cl)cccc1Cl,134%
2,Cc1ccc(S(=O)(=O)N/N=C/C2(c3ccccc3)CC2)cc1,98.7%
3,CC(C)(C)c1ccc(S(=O)(=O)N[C@H]2CC[C@H]3[C@@H]4CCc5cc(O)ccc5[C@H]4CC[C@]23C)cc1,23%
4,O=C1/C(=C/c2ccc(Cl)cc2)CN(Cc2cn(CCNc3ccnc4cc(Cl)ccc34)nn2)C/C1=C\c1ccc(Cl)cc1,-51.5% (active)
5,O=C1CC[C@@H](C(=O)N[C@H]2CSSC[C@@H](C(=O)NCCc3ccccc3)NC(=O)[C@H](Cc3ccccc3)NC(=O)[C@@H]3CCCN3C(=O)[C@@H]3CCCN3C2=O)N1,76.3%
6,CCC(CCCN1C(=O)c2ccccc2C1=O)Nc1cc(OC)cc2cccnc12 (centres undefined),86.1%
7,CCOC(=O)N1C2CCC(C2)N1C(=O)OCC,92.4%
8,COc1ccc(-c2nc3c(N)c(CO)cnc3s2)cc1,80.5%
9,CC(C)CNCC(=O)Nc1ccc(Cc2ccc(NC(=O)CNCC(C)C)cc2)cc1,38%
10,Cc1cc(C)cc(NCCC#N)c1,84.9%
11,NC1=Nc2cc(OCCCCN3Cc4ccccc4C3)c(OCC3CC3)cc2C12CCCC2,20.2%
12,CC1CCN(CCCCCOc2ccc3oc4cc(Cl)ccc4c(=O)c3c2)CC1,43.4%
13,O=c1[nH]nc(-c2ccc(Cl)cc2)cc1Cc1cccc([N+](=O)[O-])c1,109%
14,O=C(CS)Nc1ccc2ccccc2c1,120%
15,C=C(CNCCc1ccc(O)cc1)[C@@H]1CC[C@]2(CO)CC[C@]3(C)[C@H](CC[C@@H]4[C@@]5(C)CCC(=O)C(C)(C)[C@@H]5CC[C@]43C)[C@@H]12,-41.5% (active)
16,CCC1(c2ccccc2)Oc2ccccc2-n2c(C#N)c3ccccc3c2C1=O (centres undefined),92.8%
17,COc1ccc(C2C=C(c3ccc(Cl)cc3)N=C3SC=C(C)N32)c(Br)c1 (centres undefined),7.64% (active)
18,O=C(Nc1cccc(C2=NCCN2)c1)c1cccc(C(=O)Nc2cccc(C3=NCCN3)c2)c1,98.7%
19,NS(=O)(=O)N(c1cc(C(F)(F)F)cc(C(F)(F)F)c1)C1CCN(Cc2ccc(F)cc2)CC1,26.3%
